Measured values: PubChem BioAssay (EPA / NIEHS)
Activity calls are given as the source filed them. Rule for the calls: active = hit-call score of the fitted dose curve at least 0.9, where 1 is the maximum; inactive = score below 0.9.

Read-out: Monokine induced gamma interferon (MIG), CXCL9 (gene 4283)
Assay: BSK_BE3C_MIG: BioMAP Diversity Plus: BE3C Assay for Monokine induced gamma interferon (MIG) Biomarker Activity (AID 2283035)
Details: primary human bronchial epithelial cells; actives raise or lower the signal
Description: BSK_BE3C is a cell-based, multiplexed-readout assay that uses bronchial epithelial cell, a human lung primary cell, with measurements taken at 24 hours after chemical dosing in a 96-well plate.BSK_BE3C_MIG is an assay component measured in the BSK_BE3C assay. It measures MIG antibody related to regulation of gene expression using ELISA technology.Data from the assay component BSK_BE3C_MIG was analyzed into 1 assay endpoint. This assay endpoint, BSK_BE3C_MIG, was analyzed with bidirectional fitting relative to DMSO as the negative control and baseline of activity. Using a type of binding reporter, gain or loss-of-signal activity can be used to understand changes in the signaling as they relate to the gene CXCL9. Furthermore, this assay endpoint can be referred to as a primary readout, because this assay has produced multiple assay endpoints where this one serves a signaling function. To generalize the intended target to other relatable targets, this assay endpoint is annotated to the cytokine intended target family, where the subfamily is chemotactic factor.
The levels of cell surface (or secreted, indicated by the prefix "s") biomarker endpoints were measured by ELISA. Overt cytotoxicity to cells in confluent adherent cultures (all systems other than the BT system) was assessed by measuring total protein levels using sulforhodamine B (SRB) staining in parallel cultures at the time of biomarker measurements, indicated as SRB endpoints. For proliferation assays for adherent cell types, individual cell types are cultured at sub-confluence and relative cell numbers quantified by SRB staining at time points optimized for each system (48 h: 3C and CASM3C systems; 72 h: BT and HDF3CGF systems; 96 h: SAg system). SRB was performed by staining cells with 0.1% SRB after fixation with 10% TCA and reading wells at 560 nm.Viability and proliferation of PBMC (T cells) was quantified by Alamar Blue reduction for the SAg and BT systems. For PBMC viability (referred to as PBMC Cytotoxicity within the assay endpoint names), cells were plated (75,000/well in a 96-well plate) and then chemical samples added for 1 h before addition of activators, SEB and TSST-1 (20 ng/mL final concentration each). Cells were incubated for 90 h. Then, Alamar Blue (20 uL/well) (Invitrogen, Cat DAL1100) was added for 6 h, and the plates were read with a fluorescence microplate reader at 546/580 nm (excitation/emission). For PBMC proliferation, cells were plated and activated as above but incubated for only 16 h prior to addition of Alamar Blue. Plates were read after 6 h.

Row | SMILES | outcome | AC50
1 | CCCCOC(=O)c1ccccc1C(=O)O | inactive | –
2 | CCOP(=S)(OCC)Oc1cc(C)nc(C(C)C)n1 | inactive | –
3 | CC(COc1ccc(Oc2ccccc2)cc1)Oc1ccccn1 (stereo not given) | inactive | –
4 | CN1COCN(Cc2cnc(Cl)s2)C1=N[N+](=O)[O-] | inactive | –
5 | COP(=O)(OC)OC(Br)C(Cl)(Cl)Br (stereo not given) | – | 30.8 µM (active)
6 | CC(C)[C@H](C(=O)O[C@H](C#N)c1cccc(Oc2ccccc2)c1)c1ccc(Cl)cc1 | inactive | –
7 | N#CSCSC#N | inactive | –
8 | CCCOCC(=Nc1ccc(Cl)cc1C(F)(F)F)n1ccnc1 | – | 35.3 µM (active)
9 | CN(C)[C@@H]1C(=O)C(C(N)=O)=C(O)[C@@]2(O)C(=O)C3=C(O)c4c(O)cccc4[C@@](C)(O)[C@H]3[C@H](O)[C@@H]12 | inactive | –
10 | CNC(=O)ON=C(SC)C(=O)N(C)C | inactive | –
11 | CCOP(=O)(SC(C)CC)N1CCSC1=O (stereo not given) | inactive | –
12 | CCOC(=O)COc1cc(-c2nn(C)c(OC(F)F)c2Cl)c(F)cc1Cl | inactive | –
13 | CC(Oc1cccc(Cl)c1)C(=O)O (stereo not given) | inactive | –
14 | CCC(=NOC/C=C/Cl)C1=C(O)CC(C2CCOCC2)CC1=O (stereo not given) | inactive | –
15 | CSc1nnc(C(C)(C)C)c(=O)n1N | inactive | –
16 | CC(=NC#N)N(C)Cc1ccc(Cl)nc1 | inactive | –
17 | Nc1c(Cl)cc([N+](=O)[O-])cc1Cl | inactive | –
18 | CCOP(=S)(OCC)OC(Cl)C(Cl)(Cl)Cl (stereo not given) | inactive | –
19 | CCc1cccc(CC)c1N(COC)C(=O)CCl | inactive | –
20 | CCNc1nc(Cl)nc(NC(C)(C)C#N)n1 | inactive | –

Row | SMILES | outcome | AC50
21 | Cc1cc(C2CC2)nc(Nc2ccccc2)n1 | inactive | –
22 | CCCSP(=O)(OCC)SCCC | inactive | –
23 | CCOC(=O)CC(SP(=O)(OC)OC)C(=O)OCC (stereo not given) | inactive | –
24 | COP(=O)(OC)C(O)C(Cl)(Cl)Cl (stereo not given) | inactive | –
25 | CCCCOC(=O)[C@@H](C)Oc1ccc(Oc2ccc(C#N)cc2F)cc1 | inactive | –
26 | CNC(=O)ON=C(C)SC | inactive | –
27 | CCOP(=O)(NC(C)C)Oc1ccc(SC)c(C)c1 (stereo not given) | inactive | –
28 | COc1cccc(C(=O)NN(C(=O)c2cc(C)cc(C)c2)C(C)(C)C)c1C | inactive | –
29 | CCc1cccc(C)c1N(C(=O)CCl)C(C)COC (stereo not given) | inactive | –
30 | COc1ccc(C(=CC(=O)N2CCOCC2)c2ccc(Cl)cc2)cc1OC | inactive | –
31 | CCCOc1nn(C(=O)NS(=O)(=O)c2ccccc2C(=O)OC)c(=O)n1C | inactive | –
32 | CCOP(=S)(OCC)SCCSCC | inactive | –
33 | CCC(=O)Nc1ccc(Cl)c(Cl)c1 | inactive | –
34 | COP(=O)(OC)SCn1c(=O)oc2cc(Cl)cnc21 | inactive | –
35 | COP(=O)(NC(C)=O)SC (stereo not given) | inactive | –
36 | COc1cc(OC)nc(Sc2cccc(Cl)c2C(=O)O)n1 | inactive | –
37 | CC(C1CC1)C(O)(Cn1cncn1)c1ccc(Cl)cc1 (stereo not given) | inactive | –
38 | CC(C)N(C(=O)SCC(Cl)=C(Cl)Cl)C(C)C | inactive | –
39 | CON=C(C(=O)OC)c1ccccc1CON=C(C)c1cccc(C(F)(F)F)c1 | inactive | –
40 | C#CCC1=C(C)C(OC(=O)C2C(C=C(C)C)C2(C)C)CC1=O (stereo not given) | inactive | –
